Compounds without any hit were thinned out: in the full panel of roughly 83,000, 20% have a hit.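 Compound tested at a single concentration for 48 hours in 96-well plates; a percent growth value below 10 was scored as active.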 Calls of active or inactive are those of the source.
What follows are molecules tested on HL-60(TB) leukemia (assay: NCI-60 one-dose screen, 48 h (100 = growth as untreated, 0 = no growth, -100 = all killed)). Conditions: 10 µM unless noted.

| Compound | growth |
| --- | --- |
| COC(=O)C1=Nc2ccc(F)cc2/C1=C/c1sc(=S)[nH]c1O | -28.8% (active) |
| O=C1/C=C/[C@@H](O)[C@@H]2C[C@@H](O)C[C@H]2/C=C/CCC[C@H](CCc2cccc3ccccc23)O1 | -44.8% (active) |
| COc1ccc([N+](=O)[O-])c(S(=O)(=O)c2ccc(Cl)cc2)n1 | 38.2% (inactive) |
| Cc1nc2c3c(ncn2n1)Oc1c(c(=O)[nH]c2ccccc12)C3c1ccc(Cl)cc1 (stereo not given) | 98% (inactive) |
| COc1ccccc1N1CCN(CCCOc2ccc(OCCCN3CCN(c4ccccc4OC)CC3)c(C(=O)c3cc(OC)c(OC)c(OC)c3)c2)CC1 | 101% (inactive) |
| Cc1cc(N/C=c2\sc3ncnn3c2=O)no1 | 111% (inactive) |
| O=C(O)c1ccc2c(c1Cl)C(=O)c1ccccc1C2=O | 56.6% (inactive) |
| CC1(C)COB(OCC(C)(C)COB2OCC(C)(C)CO2)OC1 | 101% (inactive) |
| CCNC(=O)Oc1ccc(/C(=C(\C)c2ccc(Cl)cc2)c2ccc(OCCN(CC)CC)cc2)cc1 | 23.9% (inactive) |
| O=C(Nc1ccc(Oc2ccc(Nc3nc4ccccc4s3)cc2)cc1)Nc1ccc(Cl)c(C(F)(F)F)c1 | -19.3% (active) |
| CCOC(=O)C(C#N)C1CCCCC1 (stereo not given) | 67.5% (inactive) |
| O=C(Nc1cc(Cl)cc(Cl)c1)Oc1c(Cl)c(Cl)c(Cl)c(Cl)c1Cl | 60.9% (inactive) |
| Cn1cc(-c2ccc3nc(-c4ccc(CC(=O)Nc5cc(C(C)(C)C)no5)cc4)cnc3c2)cn1 | 18.5% [30 µM] (inactive) |
| NS(=O)(=O)c1ccc(CN=C2NC(=O)S/C2=C\c2ccc(Br)cc2)cc1 | 97.5% (inactive) |
| C=C1c2nc3ccccc3n2C=C(c2cccc(Cl)c2)N1Cc1ccc(OC)cc1 | -25% (active) |
| CC(C)(CCCN=C(N)Nc1ccc(Cl)cc1)c1ccc(F)cc1 | 93.4% (inactive) |
| ON=C(C1CCCCC1)C1CCCCC1 | 96.7% (inactive) |
| CCC(C)(O)Cc1ccc(Cl)cc1 (stereo not given) | 96% (inactive) |
| Cc1ccc(C(=O)NC2c3ccccc3Oc3ccccc32)cc1 | -3.42% (active) |
| CCSc1ccc([C@@H]2[C@@H](N)C(=O)N2c2cc(OC)c(OC)c(OC)c2)cc1 | -40.5% (active) |

| Compound | growth |
| --- | --- |
| COc1ccc2c(c1)C(Br)=C(CCO)C2c1ccccc1 (stereo not given) | 1.04% (active) |
| CCN=C1C=CC(=C(c2ccc(N(CC)CC)cc2)c2ccc(N(CC)CC)cc2)c2ccccc21 | -31.1% (active) |
| C=C1C(=O)O[C@H]2[C@H]1CC/C(CNS(=O)(=O)c1cccc3ccccc13)=C\CC[C@@]1(C)O[C@@H]21 | -31.9% (active) |
| Oc1ccc(Nc2ccc3ccccc3c2)cc1 | 54.9% (inactive) |
| COC(=O)c1cc2oc(/C=N/NC(=O)c3cc4oc(-c5cccc(C(F)(F)F)c5)cc4[nH]3)cc2n1Cc1ccccc1 | 69.9% (inactive) |
| COC1(CC[C@@H](C)COC2OC(CO)C(O)C(O)C2O)O[C@H]2C[C@H]3[C@@H]4CC=C5C[C@@H](OC6OC(CO)C(OC7OC(C)C(O)C(O)C7O)C(O)C6OC6OC(C)C(O)C(O)C6O)CC[C@]5(C)[C@H]4CC[C@]3(C)[C@H]2[C@@H]1C (stereo not given in full) | 27.1% (inactive) |
| COc1ccc(-c2nnc(COc3ccc(C(=O)/C=C/c4ccco4)cc3)o2)cc1 | 79.7% (inactive) |
| O=C(/C=C/c1ccc(B(O)O)cc1)/C=C/c1ccc(B(O)O)cc1 | 21.7% (inactive) |
| Cc1nn(-c2ccccc2)c(N2CCCCC2)c1/C=N/NC(=O)Cn1c(=O)sc2ccccc21 | 69.9% (inactive) |
| O=C1N=c2cc3c(cc2=C/C1=C/c1sc(=S)n(CCc2ccc(O)cc2)c1O)OCCO3 | 48.1% (inactive) |
| CC(C)(C)[Si](C)(C)OCC1OC(n2cnc3c(N)ncnc32)CC1OS(C)(=O)=O (stereo not given) | 104% (inactive) |
| O=S(=O)(O)c1cc(O)c2c(N=Cc3ccccc3O)c(S(=O)(=O)O)ccc2c1 | 101% (inactive) |
| COc1ccc(C(=O)/C=C/c2ccc(C)cc2)cc1OC | 58.4% (inactive) |
| c1ccc2[nH]c(Cc3nc4ccccc4[nH]3)nc2c1 | 75.6% (inactive) |
| C/C(=N/N=C(N)N)c1ccc(N)cc1 | 60.1% (inactive) |
| Cc1cc(C)cc(OCC(=O)O)c1 | 86% (inactive) |
| Cc1cc(/C=C/c2ccc3cc(N(C)C)ccc3[n+]2C)c(C)n1-c1ccccc1 | -26.1% (active) |
| O=C1N=c2ccccc2=C1c1sc(=Nc2ccccc2)n(Nc2ccccc2)c1O | 97.5% (inactive) |
| Cc1ccc(C2CC3c4ccccc4C2C2CCCCN32)cc1 (stereo not given) | 52.8% (inactive) |
| COc1cc(C2C3CC4CCCC[C@H]4N3[C@@]3(C(=O)Nc4cc(Cl)ccc43)C2C(=O)c2nc3ccccc3[nH]2)cc(OC)c1OC (stereo not given in full) | 21.8% (inactive) |

Source: PubChem BioAssay (NCI)
